Compound: Nc1ncnc2c1ncn2[C@@H]1O[C@H](COP(=O)(O)OP(=O)(O)OP(=O)(O)O)[C@@H](O)[C@H]1O [adenosine 5'-triphosphate]
Experiment: log2 fold change of tryptic peptide abundance, ligand vs vehicle (limited proteolysis) (log2 ratio); higher = more trypsin-susceptible (destabilized)
Conditions: ligand concentration: 5 mM; sample: E. coli desalted lysate; replicate design: treated before aliquoting
Description: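 HT-PELSA: desalted E. coli K-12 BW25113 lysate (with 12 mM MgCl2) incubated with 5 mM ATP (pH 7) or water for 30 min at 25 C, then a 4 min trypsin pulse at 22 C. Peptides were quantified by DIA-MS (4 replicates). Value is the peptide log2 fold change (treated/control); negative = stabilized. Scale: negative = ligand-stabilized region.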
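Note: lysate desalted by size exclusion to strip endogenous ATP, peptide intensities built from DIA-NN precursor signals, and peptides missing any value discarded before comparison.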

UniProt Q46855 (peptide sequence: VGYESASQFSR, peptide start residue: 285)
log2 fold change: 0.235

UniProt P25539 (peptide sequence: LADAPQFK, peptide start residue: 342)
log2 fold change: -0.381

UniProt P28634 (peptide sequence: WRVTDAGFEVFALEPR, peptide start residue: 220)
log2 fold change: 0.789

UniProt P27431 (peptide sequence: EMMLELINQPEHFK, peptide start residue: 252)
log2 fold change: 0.714

UniProt P18392 (peptide sequence: EHIFEPFVR, peptide start residue: 367)
log2 fold change: -1.71

UniProt P25748 (peptide sequence: IGYLSSSHGIEDDAMRK, peptide start residue: 179)
log2 fold change: 0.977

UniProt P27859 (peptide sequence: ELLPLIPAEK, peptide start residue: 188)
log2 fold change: -0.738

UniProt P0ADZ7 (peptide sequence: DFVAAVLPK, peptide start residue: 96)
log2 fold change: -0.282

UniProt P32134 (peptide sequence: ACISGQGDMPFK, peptide start residue: 221)
log2 fold change: -1.02

UniProt P16095 (peptide sequence: VGIGPSSSHTVGPMK, peptide start residue: 10)
log2 fold change: 0.369

UniProt P40719 (peptide sequence: RFTSDAAHELR, peptide start residue: 239)
log2 fold change: -2.75

UniProt P21893 (peptide sequence: DCNFPSK, peptide start residue: 181)
log2 fold change: -0.813

UniProt P21599 (peptide sequence: VLEVQGMK, peptide start residue: 138)
log2 fold change: -1

UniProt P27550 (peptide sequence: IAEAAVVGIPHNIK, peptide start residue: 542)
log2 fold change: -2.61

UniProt P13035 (peptide sequence: IGLFMYDHLGK, peptide start residue: 103)
log2 fold change: 0.643

UniProt P08401 (peptide sequence: NVQEGGVLASLR, peptide start residue: 457)
log2 fold change: 0.651

UniProt P77536 (peptide sequence: MVDELGHWEEWRDR, peptide start residue: 41)
log2 fold change: -0.517

UniProt P0ABM9 (peptide sequence: DEAQEQQFR, peptide start residue: 27)
log2 fold change: 0.867

UniProt P37648 (peptide sequence: DKGLPEEEFNALVAQK, peptide start residue: 363)
log2 fold change: 0.498

UniProt P30864 (peptide sequence: KIIASPDYISR, peptide start residue: 165)
log2 fold change: 1.32

UniProt P39208 (peptide sequence: RAGHFMPVALLK, peptide start residue: 119)
log2 fold change: -1.52

UniProt Q46925 (peptide sequence: SQFAEAQR, peptide start residue: 53)
log2 fold change: -0.663

UniProt P75767 (peptide sequence: VLSSLSSLGSR, peptide start residue: 24)
log2 fold change: -1.19

UniProt P37751 (peptide sequence: SQLTDDDSQFK, peptide start residue: 183)
log2 fold change: -0.401

UniProt P32684 (peptide sequence: ITLVQGLNR, peptide start residue: 179)
log2 fold change: 0.498

UniProt P37634 (peptide sequence: HSFHAGNHADVLK, peptide start residue: 6)
log2 fold change: -1.17

UniProt P07013 (peptide sequence: LVLSGTVCR, peptide start residue: 5)
log2 fold change: -0.606

UniProt P42599 (peptide sequence: LSECQKVCFVPR, peptide start residue: 252)
log2 fold change: -0.582

UniProt P16676 (peptide sequence: LYNGDER, peptide start residue: 345)
log2 fold change: 0.414

UniProt P25741 (peptide sequence: LSDVGVDTMK, peptide start residue: 84)
log2 fold change: -0.922

UniProt P33593 (peptide sequence: VLALVGGSGSGK, peptide start residue: 31)
log2 fold change: -0.833

UniProt P00582 (peptide sequence: QLNIPRK, peptide start residue: 776)
log2 fold change: -3.24

UniProt P76149 (peptide sequence: AGAAIGAQAGAALKK, peptide start residue: 216)
log2 fold change: -1.54

UniProt P77737 (peptide sequence: TRCPIAGPECAK, peptide start residue: 302)
log2 fold change: 2.24

UniProt P45522 (peptide sequence: TLVTLGMHPHQAQR, peptide start residue: 530)
log2 fold change: 0.604

UniProt P26612 (peptide sequence: TIHLGENYGNK, peptide start residue: 446)
log2 fold change: 0.945

UniProt P76536 (peptide sequence: ALSGGVGAEELK, peptide start residue: 66)
log2 fold change: 0.555

UniProt P09373 (peptide sequence: ALIPFGGIK, peptide start residue: 109)
log2 fold change: -0.384

UniProt P76273 (peptide sequence: CGISNVALTHFDGR, peptide start residue: 165)
log2 fold change: 0.512

UniProt P64602 (peptide sequence: GITCIDLSR, peptide start residue: 38)
log2 fold change: 0.802
